# Reference: article PMC7862700, “An all-to-all approach to the identification of sequence-specific readers for epigenetic DNA modifications on cytosine”
# Columns and labels:
# Assay in all cases: DAPPL (digital affinity profiling via proximity ligation, sequencing); 10 mM Tris-HCl pH 7.5, 50 mM NaCl, 1 mM DTT, 4% glycerol, room temperature, 30 min; GST-TFs on glutathione beads, 16-mer random dsDNA library, 0.1% formaldehyde crosslink after washing; high values mean tight binding
# FLI1 = target: T1, FLI1 (Homo sapiens, UniProt Q01543 1-452); conditions: protein: recombinant; tags: N-terminal GST; dsDNA, one strand shown
# T1 sequence: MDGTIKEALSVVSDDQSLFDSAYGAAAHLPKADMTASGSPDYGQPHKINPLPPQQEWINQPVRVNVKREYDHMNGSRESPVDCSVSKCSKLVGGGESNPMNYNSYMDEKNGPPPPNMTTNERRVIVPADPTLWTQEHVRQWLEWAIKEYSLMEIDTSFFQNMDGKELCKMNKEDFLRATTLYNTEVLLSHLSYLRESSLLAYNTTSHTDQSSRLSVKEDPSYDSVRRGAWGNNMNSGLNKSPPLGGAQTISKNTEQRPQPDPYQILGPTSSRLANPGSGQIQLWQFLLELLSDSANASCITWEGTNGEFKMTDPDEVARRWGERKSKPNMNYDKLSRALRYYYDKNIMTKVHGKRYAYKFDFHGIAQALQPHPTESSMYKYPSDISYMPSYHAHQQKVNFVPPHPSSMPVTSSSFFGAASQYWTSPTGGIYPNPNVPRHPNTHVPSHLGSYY
# Procedure, shortened: (§1)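 GST fusions of human transcription factors were expressed in yeast and captured with glutathione beads. Once given DNA barcodes and pooled alongside a tag-only sample, they were incubated for 30 min at room temperature with 200 nmole of a random double-stranded 16-mer DNA library in Tris/NaCl/DTT/glycerol buffer, then washed, crosslinked (0.1% formaldehyde), proximity-ligated, PCR-amplified and sequenced on an Illumina NextSeq500. The binding signal of each hexamer is its read frequency for a factor divided by its frequency for the tag-only sample.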
# ELK1 = target: T2, ELK1 (Homo sapiens, UniProt P19419 1-428); conditions: protein: recombinant; tags: N-terminal GST; dsDNA, one strand shown
# T2 sequence: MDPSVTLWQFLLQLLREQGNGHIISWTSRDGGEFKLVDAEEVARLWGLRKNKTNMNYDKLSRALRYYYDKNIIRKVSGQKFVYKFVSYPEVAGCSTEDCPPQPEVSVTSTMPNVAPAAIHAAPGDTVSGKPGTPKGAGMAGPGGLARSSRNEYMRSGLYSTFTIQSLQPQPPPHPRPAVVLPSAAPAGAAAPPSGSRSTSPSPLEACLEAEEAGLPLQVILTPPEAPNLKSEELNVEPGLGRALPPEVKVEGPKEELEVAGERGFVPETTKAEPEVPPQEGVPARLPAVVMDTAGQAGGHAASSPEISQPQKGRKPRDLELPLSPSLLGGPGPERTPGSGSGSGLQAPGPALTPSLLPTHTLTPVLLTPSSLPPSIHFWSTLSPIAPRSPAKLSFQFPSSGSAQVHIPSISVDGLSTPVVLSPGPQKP
# Procedure, shortened: as §1
# GABPA = target: T3, GABPA (Homo sapiens, UniProt Q06546 1-454); conditions: protein: recombinant; tags: N-terminal GST; dsDNA, one strand shown
# T3 sequence: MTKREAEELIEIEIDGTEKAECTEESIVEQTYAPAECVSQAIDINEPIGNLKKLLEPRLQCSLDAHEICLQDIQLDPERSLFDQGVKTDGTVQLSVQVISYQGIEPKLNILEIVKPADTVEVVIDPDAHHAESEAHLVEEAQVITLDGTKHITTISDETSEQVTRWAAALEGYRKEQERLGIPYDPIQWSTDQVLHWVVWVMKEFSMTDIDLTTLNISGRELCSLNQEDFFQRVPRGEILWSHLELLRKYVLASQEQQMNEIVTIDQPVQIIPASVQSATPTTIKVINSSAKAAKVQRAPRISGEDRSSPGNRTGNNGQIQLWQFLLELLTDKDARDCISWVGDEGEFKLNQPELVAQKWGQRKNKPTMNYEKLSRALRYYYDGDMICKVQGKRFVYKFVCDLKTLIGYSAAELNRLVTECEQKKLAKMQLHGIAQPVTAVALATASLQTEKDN
# Procedure, shortened: as §1
# ERG = target: T4, ERG (Homo sapiens, UniProt P11308 1-479); conditions: protein: recombinant; tags: N-terminal GST; dsDNA, one strand shown
# T4 sequence: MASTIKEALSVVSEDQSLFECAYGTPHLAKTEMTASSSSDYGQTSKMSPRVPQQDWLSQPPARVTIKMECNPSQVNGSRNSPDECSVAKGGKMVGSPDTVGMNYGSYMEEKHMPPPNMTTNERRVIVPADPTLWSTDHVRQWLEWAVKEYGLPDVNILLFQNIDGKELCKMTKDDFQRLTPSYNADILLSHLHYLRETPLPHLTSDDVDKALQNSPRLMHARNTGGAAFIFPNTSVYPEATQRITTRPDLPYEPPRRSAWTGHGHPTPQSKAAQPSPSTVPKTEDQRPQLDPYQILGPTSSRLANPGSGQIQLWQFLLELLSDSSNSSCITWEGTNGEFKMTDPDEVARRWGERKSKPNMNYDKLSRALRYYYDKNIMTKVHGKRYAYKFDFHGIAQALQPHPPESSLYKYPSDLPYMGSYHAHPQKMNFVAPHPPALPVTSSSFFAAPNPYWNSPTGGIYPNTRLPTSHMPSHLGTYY
# Procedure, shortened: as §1
# ELF1 = ELF1 (Homo sapiens, UniProt P32519 1-619); conditions: protein: recombinant; tags: N-terminal GST; dsDNA, one strand shown
# Sequence of ELF1 (P32519 whole entry): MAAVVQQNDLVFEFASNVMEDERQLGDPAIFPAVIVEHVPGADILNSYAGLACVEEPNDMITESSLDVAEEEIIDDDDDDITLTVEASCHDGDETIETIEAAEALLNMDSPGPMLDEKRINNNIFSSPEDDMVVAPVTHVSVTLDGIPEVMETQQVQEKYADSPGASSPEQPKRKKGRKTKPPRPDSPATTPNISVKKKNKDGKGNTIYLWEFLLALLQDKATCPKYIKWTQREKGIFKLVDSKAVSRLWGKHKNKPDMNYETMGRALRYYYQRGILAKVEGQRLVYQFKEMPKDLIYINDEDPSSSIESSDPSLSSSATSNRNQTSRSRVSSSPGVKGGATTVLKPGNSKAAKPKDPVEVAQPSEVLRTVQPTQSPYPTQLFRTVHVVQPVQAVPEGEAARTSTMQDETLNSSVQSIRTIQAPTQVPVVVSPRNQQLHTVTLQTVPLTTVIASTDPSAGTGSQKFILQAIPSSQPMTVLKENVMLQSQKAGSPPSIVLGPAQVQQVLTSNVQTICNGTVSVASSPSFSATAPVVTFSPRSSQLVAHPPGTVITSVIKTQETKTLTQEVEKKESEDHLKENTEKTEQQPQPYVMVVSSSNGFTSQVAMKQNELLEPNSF
# Procedure, shortened: as §1
# EHF = target: T5, EHF (Homo sapiens, UniProt Q9NZC4 1-300); conditions: protein: recombinant; tags: N-terminal GST; dsDNA, one strand shown
# T5 sequence: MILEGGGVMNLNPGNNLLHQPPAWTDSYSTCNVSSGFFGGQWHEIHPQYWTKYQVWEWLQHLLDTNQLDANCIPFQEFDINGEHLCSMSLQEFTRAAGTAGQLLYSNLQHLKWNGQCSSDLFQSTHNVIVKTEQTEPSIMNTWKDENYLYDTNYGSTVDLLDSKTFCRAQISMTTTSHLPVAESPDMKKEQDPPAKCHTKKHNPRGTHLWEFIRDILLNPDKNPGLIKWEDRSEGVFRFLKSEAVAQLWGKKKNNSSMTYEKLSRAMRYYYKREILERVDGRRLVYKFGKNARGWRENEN
# Procedure, shortened: as §1
# SPI1 = SPI1 (Homo sapiens, UniProt P17947 1-270); conditions: protein: recombinant; tags: N-terminal GST; dsDNA, one strand shown
# Procedure, shortened: as §1
# SPIB = SPIB (Homo sapiens, UniProt Q01892 1-262); conditions: protein: recombinant; tags: N-terminal GST; dsDNA, one strand shown
# Sequence of SPIB (Q01892 whole entry): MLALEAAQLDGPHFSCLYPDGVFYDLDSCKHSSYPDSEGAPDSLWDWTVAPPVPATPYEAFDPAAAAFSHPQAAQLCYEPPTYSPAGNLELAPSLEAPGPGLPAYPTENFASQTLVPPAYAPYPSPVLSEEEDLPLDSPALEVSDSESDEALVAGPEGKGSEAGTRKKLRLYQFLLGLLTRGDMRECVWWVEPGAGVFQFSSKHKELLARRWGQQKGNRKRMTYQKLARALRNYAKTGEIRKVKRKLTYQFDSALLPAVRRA
# Procedure, shortened: as §1
# ELK3 = target: T6, ELK3 (Homo sapiens, UniProt P41970 1-407); conditions: protein: recombinant; tags: N-terminal GST; dsDNA, one strand shown
# T6 sequence: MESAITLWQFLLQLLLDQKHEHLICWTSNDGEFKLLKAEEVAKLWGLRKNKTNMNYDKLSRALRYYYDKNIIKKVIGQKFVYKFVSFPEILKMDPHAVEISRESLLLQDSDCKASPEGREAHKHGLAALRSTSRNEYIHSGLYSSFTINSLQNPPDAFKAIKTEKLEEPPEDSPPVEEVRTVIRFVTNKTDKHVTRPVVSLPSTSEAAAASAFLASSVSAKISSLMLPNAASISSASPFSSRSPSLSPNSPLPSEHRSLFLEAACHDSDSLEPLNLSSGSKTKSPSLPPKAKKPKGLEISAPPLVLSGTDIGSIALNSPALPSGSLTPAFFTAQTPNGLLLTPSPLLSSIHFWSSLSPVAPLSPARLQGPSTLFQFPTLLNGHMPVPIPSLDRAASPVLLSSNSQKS
# Procedure, shortened: as §1
# FEV = target: T7, FEV (Homo sapiens, UniProt Q99581 1-238); conditions: protein: recombinant; tags: N-terminal GST; dsDNA, one strand shown
# T7 sequence: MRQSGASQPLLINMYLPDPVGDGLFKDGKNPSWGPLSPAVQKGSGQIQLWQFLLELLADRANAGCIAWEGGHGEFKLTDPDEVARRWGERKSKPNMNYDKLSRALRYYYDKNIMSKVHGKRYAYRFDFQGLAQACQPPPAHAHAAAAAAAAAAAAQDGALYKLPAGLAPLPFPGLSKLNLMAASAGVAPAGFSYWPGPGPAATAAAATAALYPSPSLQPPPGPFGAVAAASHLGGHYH
# Procedure, shortened: as §1
# ETV5 = ETV5 (Homo sapiens, UniProt P41161 1-510); conditions: protein: recombinant; tags: N-terminal GST; dsDNA, one strand shown
# Sequence of ETV5 (P41161 whole entry): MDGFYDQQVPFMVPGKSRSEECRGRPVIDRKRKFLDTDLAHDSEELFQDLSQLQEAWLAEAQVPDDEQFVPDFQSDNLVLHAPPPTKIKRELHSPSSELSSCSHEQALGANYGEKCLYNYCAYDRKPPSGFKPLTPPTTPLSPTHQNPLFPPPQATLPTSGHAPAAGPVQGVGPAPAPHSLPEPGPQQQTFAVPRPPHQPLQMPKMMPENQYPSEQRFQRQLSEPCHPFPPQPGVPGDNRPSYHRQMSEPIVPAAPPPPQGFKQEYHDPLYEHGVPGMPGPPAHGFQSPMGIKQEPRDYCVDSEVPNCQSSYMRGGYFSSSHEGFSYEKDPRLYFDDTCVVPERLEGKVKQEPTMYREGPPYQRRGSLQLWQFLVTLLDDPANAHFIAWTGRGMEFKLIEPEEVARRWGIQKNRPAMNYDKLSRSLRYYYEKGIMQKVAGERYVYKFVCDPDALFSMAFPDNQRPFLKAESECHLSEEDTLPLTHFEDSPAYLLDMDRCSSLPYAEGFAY
# Procedure, shortened: as §1
# HSF1 = HSF1 (Homo sapiens, UniProt Q00613 1-529); conditions: protein: recombinant; tags: N-terminal GST; chain copies: 3; dsDNA, one strand shown
# Sequence of HSF1 (Q00613 whole entry): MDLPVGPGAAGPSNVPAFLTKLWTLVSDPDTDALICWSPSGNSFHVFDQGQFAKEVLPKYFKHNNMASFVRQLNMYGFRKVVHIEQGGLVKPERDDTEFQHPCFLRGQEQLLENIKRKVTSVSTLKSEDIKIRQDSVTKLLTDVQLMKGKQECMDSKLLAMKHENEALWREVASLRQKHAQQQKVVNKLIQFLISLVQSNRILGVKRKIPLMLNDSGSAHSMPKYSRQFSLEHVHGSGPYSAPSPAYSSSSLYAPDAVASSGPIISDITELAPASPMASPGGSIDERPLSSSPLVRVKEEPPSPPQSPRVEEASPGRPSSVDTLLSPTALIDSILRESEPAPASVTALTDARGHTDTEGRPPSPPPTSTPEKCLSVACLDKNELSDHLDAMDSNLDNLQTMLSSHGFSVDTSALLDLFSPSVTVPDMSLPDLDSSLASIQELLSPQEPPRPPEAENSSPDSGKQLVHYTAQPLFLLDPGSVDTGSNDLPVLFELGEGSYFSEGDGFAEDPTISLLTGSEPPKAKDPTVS
# Procedure, shortened: as §1
# SPIC = target: T8, SPIC (Homo sapiens, UniProt Q8N5J4 1-248); conditions: protein: recombinant; tags: N-terminal GST; dsDNA, one strand shown
# T8 sequence: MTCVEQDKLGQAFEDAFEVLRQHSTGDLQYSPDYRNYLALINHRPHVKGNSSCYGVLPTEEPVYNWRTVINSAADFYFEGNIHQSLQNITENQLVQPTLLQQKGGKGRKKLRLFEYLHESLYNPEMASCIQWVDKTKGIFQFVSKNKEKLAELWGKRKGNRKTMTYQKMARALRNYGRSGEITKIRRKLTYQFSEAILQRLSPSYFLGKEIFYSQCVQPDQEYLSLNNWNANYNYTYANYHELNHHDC
# Procedure, shortened: as §1
# ELF4 = ELF4 (Homo sapiens, UniProt Q99607 1-663); conditions: protein: recombinant; tags: N-terminal GST; dsDNA, one strand shown
# Sequence of ELF4 (Q99607 whole entry): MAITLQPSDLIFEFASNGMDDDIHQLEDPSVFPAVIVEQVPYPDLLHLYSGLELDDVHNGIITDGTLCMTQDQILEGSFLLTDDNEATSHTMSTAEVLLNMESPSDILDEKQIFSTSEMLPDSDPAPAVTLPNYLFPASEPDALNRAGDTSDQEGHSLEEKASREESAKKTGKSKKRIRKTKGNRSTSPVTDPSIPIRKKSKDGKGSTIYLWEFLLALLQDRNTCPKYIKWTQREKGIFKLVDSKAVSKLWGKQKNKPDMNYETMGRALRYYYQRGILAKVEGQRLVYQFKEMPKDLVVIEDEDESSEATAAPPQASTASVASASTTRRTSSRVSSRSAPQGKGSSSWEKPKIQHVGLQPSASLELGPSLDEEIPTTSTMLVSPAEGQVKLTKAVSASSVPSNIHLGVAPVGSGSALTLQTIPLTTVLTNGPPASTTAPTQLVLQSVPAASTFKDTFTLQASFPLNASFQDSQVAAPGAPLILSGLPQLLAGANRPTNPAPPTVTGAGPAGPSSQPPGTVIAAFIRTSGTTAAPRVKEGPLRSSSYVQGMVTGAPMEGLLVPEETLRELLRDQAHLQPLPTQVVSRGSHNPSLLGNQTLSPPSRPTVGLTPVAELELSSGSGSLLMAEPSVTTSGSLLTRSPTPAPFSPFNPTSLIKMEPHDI
# Procedure, shortened: as §1
# ELK4 = target: T9, ELK4 (Homo sapiens, UniProt P28324-2 1-405); conditions: protein: recombinant; tags: N-terminal GST; dsDNA, one strand shown
# T9 sequence: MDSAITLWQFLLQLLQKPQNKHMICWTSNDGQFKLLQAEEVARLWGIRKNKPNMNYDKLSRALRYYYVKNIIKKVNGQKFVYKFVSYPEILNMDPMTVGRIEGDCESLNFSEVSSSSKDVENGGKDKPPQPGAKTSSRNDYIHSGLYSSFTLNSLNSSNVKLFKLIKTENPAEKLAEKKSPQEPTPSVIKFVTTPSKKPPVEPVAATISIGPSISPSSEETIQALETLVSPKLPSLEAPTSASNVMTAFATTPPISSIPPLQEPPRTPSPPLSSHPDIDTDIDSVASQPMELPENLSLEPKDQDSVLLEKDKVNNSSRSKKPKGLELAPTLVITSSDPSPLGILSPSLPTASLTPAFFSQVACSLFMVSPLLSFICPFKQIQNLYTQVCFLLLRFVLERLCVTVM
# Procedure, shortened: as §1
# ETV2 = target: T10, ETV2 (Homo sapiens, UniProt O00321 1-342); conditions: protein: recombinant; tags: N-terminal GST; dsDNA, one strand shown
# T10 sequence: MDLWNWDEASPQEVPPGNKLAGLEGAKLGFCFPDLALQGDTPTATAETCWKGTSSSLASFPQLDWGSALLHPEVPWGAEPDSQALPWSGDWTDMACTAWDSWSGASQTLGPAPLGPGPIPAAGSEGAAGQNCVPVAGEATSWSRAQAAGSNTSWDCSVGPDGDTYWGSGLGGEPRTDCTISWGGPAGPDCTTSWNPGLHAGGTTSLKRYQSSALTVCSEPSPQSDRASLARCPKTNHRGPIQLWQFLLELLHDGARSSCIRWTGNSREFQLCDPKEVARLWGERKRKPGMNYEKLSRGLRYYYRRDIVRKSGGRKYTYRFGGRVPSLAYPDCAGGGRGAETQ
# Procedure, shortened: as §1
# ELF3 = target: T11, ELF3 (Homo sapiens, UniProt P78545 1-371); conditions: protein: recombinant; tags: N-terminal GST; dsDNA, one strand shown
# T11 sequence: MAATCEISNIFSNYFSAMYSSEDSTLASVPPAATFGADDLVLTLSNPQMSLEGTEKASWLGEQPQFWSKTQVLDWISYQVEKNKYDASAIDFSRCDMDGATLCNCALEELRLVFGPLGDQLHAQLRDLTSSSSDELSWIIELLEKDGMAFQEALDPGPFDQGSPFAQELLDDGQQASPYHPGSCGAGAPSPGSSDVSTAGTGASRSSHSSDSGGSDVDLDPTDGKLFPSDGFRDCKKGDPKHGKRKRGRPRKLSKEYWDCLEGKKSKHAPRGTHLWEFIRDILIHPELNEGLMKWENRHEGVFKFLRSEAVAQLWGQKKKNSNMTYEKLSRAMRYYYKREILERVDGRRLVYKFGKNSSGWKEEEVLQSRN
# Procedure, shortened: as §1
# CRX = CRX (Homo sapiens, UniProt O43186 1-299); conditions: protein: recombinant; tags: N-terminal GST; dsDNA, one strand shown
# Sequence of CRX (O43186 whole entry): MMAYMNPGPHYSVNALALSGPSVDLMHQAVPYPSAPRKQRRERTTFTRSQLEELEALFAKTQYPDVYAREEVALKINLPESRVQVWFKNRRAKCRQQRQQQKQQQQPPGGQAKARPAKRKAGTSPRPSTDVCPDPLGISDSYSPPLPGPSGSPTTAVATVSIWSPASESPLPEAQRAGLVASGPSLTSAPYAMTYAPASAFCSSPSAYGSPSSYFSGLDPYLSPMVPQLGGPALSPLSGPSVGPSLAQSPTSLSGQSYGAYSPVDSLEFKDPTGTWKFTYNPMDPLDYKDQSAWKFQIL
# Procedure, shortened: as §1
# ETV1 = ETV1 (Homo sapiens, UniProt P50549 1-477); conditions: protein: recombinant; tags: N-terminal GST; dsDNA, one strand shown
# Sequence of ETV1 (P50549 whole entry): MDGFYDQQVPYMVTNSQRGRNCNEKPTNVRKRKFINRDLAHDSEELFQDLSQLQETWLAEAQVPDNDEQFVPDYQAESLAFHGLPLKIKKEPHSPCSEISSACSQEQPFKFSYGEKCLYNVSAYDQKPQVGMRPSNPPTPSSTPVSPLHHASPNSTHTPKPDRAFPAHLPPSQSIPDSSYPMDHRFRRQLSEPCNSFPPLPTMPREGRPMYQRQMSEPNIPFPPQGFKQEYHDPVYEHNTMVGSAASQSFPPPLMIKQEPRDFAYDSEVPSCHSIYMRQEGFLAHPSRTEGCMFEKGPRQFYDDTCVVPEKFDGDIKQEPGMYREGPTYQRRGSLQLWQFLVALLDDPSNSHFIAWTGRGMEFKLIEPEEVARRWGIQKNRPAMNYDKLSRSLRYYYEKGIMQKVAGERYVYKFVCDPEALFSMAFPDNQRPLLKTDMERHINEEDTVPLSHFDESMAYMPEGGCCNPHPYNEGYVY
# Procedure, shortened: as §1
sequence,measurement,setting,value
GATCCT,binding signal,FLI1,"1.28 fold enrichment (6-mer frequency, TF over GST control)"
same,binding signal,ELK1,"1.2 fold enrichment (6-mer frequency, TF over GST control)"
same,binding signal,GABPA,"1.3 fold enrichment (6-mer frequency, TF over GST control)"
same,binding signal,ERG,"1.38 fold enrichment (6-mer frequency, TF over GST control)"
same,binding signal,ELF1,"1.26 fold enrichment (6-mer frequency, TF over GST control)"
same,binding signal,EHF,"1.28 fold enrichment (6-mer frequency, TF over GST control)"
same,binding signal,SPI1,"1.24 fold enrichment (6-mer frequency, TF over GST control)"
same,binding signal,SPIB,"1.33 fold enrichment (6-mer frequency, TF over GST control)"
same,binding signal,ELK3,"1.31 fold enrichment (6-mer frequency, TF over GST control)"
same,binding signal,FEV,"1.23 fold enrichment (6-mer frequency, TF over GST control)"
same,binding signal,ETV5,"1.27 fold enrichment (6-mer frequency, TF over GST control)"
same,binding signal,HSF1,"1.41 fold enrichment (6-mer frequency, TF over GST control)"
same,binding signal,SPIC,"1.21 fold enrichment (6-mer frequency, TF over GST control)"
same,binding signal,ELF4,"1.35 fold enrichment (6-mer frequency, TF over GST control)"
same,binding signal,ELK4,"1.24 fold enrichment (6-mer frequency, TF over GST control)"
same,binding signal,ETV2,"1.43 fold enrichment (6-mer frequency, TF over GST control)"
same,binding signal,ELF3,"1.03 fold enrichment (6-mer frequency, TF over GST control)"
same,binding signal,CRX,"1.66 fold enrichment (6-mer frequency, TF over GST control)"
same,binding signal,ETV1,"1.34 fold enrichment (6-mer frequency, TF over GST control)"
